Compounds with a hit are over-represented: about 5.4% of the library has one in this group of screens.
NR0B1 inh: inhibitors of human orphan nuclear receptor DAX1 (NR0B1) | P51843 | HEK293 Gal4-DAX1 luciferase reporter, luminescence | inhibition, % at 6.75 µM | 0.99% of 340,000 active | AID 504766;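 active = inhibition above the mean over all tested compounds plus 3 SD, cut at about 4.2% in these data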;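 also: inhibition shows as a rise in luminescence from relieved DAX1 repression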
AHR act: activators of human aryl hydrocarbon receptor; AHR-responsive luciferase reporter cells, luminescence; activation, % at 5 µM; 2.5% of 320,000 active; in the data active = activation above about 47%
Target sequence (P35869 whole entry, looked up): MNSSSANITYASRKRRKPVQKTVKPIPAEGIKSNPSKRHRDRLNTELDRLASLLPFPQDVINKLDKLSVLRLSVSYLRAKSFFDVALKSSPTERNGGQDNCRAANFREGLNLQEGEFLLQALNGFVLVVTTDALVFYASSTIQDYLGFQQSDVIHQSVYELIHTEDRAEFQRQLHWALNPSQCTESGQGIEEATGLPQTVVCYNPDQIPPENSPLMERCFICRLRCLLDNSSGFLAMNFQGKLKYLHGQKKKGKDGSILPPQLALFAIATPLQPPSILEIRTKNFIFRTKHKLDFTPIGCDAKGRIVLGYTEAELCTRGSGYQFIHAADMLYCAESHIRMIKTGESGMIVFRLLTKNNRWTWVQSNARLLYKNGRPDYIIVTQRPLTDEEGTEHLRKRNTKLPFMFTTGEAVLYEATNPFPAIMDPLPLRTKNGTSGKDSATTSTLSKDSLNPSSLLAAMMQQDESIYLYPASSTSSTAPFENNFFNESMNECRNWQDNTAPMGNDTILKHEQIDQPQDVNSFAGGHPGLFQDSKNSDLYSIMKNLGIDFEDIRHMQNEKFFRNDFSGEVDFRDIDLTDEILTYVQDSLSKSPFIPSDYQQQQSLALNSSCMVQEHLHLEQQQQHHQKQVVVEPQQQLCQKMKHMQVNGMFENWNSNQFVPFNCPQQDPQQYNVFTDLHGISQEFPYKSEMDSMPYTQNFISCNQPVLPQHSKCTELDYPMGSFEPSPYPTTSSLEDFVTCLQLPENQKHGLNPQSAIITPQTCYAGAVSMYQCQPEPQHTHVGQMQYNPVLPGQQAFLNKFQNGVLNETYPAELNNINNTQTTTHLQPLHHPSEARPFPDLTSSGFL
HSF-1 act: increases HSF-1 driven luciferase reporter signal | NIH3T3-HGL HSF-1 luciferase reporter, MG132, 8 h; 100% = twice DMSO control signal | activation, % at 9 µM | 1.7% of 300,000 active;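 active = mean replicate activation of at least 50% with a set share of replicates each reaching 50%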
FXN GAA850 act: activators of GAA850 frataxin (FXN) promoter. HEK293 lucGAA850 FXN promoter luciferase reporter, 24 h; percent of 10 µM SAHA response. activation, % at 6 µM. 0.56% of 360,000 active. AID 540364;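 active = activation above the average of all compounds screened plus 3 SD, cutoff fixed separately per campaign, cut at about 7.5% in these data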
HSF1 inh: HSF1 inhibition. NIH3T3-HGL HSE-luciferase, MG132-induced, luminescence 8 h; stronger effect = lower value. activity change, negative = inhibition, % at 7.5 µM (by protocol). 0.77% of 300,000 active. AID 2098;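 active = more than half of replicate wells show activity change below -50%, luminescence cut by over half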;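 also: luciferase reports HSF-1 transcriptional activity via heat shock element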
Of the large screens only hits and unclear results are named; the others gave an inactive call.

CCCn1c(N)c(NCCN2CCOCC2)c(=O)[nH]c1=O	none
CC(=O)Nc1ccc(NC(=O)c2ccc(NS(=O)(=O)c3cc(C(C)(C)C)cc(C)c3C)cc2)cc1	HSF-1 act 109.9
COc1ccc(-c2cccc3c2C2CC3CCN2C(=O)OCc2ccccc2)cc1 (stereo not given)	none (no result: AHR act, HSF-1 act, HSF1 inh)
C=C(C)c1cccc(C(C)(C)NC(=O)Nc2ncccn2)c1	none
CC(C)C(NC(=O)c1ccc(F)cc1)C(=O)N1CCOCC1 (stereo not given)	none (no result: HSF-1 act, HSF1 inh)
O=C(CSc1nc2ccccc2c(=O)[nH]1)Nc1ccc([N+](=O)[O-])cc1	none (no result: HSF-1 act, HSF1 inh)
Cc1ccc(NC(=O)c2ccccc2)s1	none
Cc1cccc(C)c1N(C(=O)c1ccco1)C(C(=O)NC1CCCC1)c1ccncc1 (stereo not given)	none
O=C(NCc1ccco1)c1cc(-c2ccccc2)nc2ccccc12	none
O=C(Nc1ccccc1F)c1cc(-c2ccco2)nc2ccccc12	AHR act 60
COc1ccccc1C(=O)N1N=C(c2ccc(NS(C)(=O)=O)cc2)CC1c1cccs1 (stereo not given)	HSF-1 act 54
COc1ccccc1OCc1nnc(SCC(=O)Nc2ccc(N3CCOCC3)cc2)n1C	NR0B1 inh 4.8
CCOC(=O)c1c(S(=O)(=O)NCC(=O)Nc2ccc(F)cc2)c(C)n(C)c1C	none
CCOc1ccc(NCC(=O)c2ccc(C)cc2)cc1	HSF1 inh -54
CS(=O)(=O)c1ccccc1-c1nc(-c2ccc(C(F)(F)F)cc2)no1	none
COc1cccc2c1oc1c(SCc3nc4ccccc4[nH]3)nc(C)nc12	AHR act 59 (no result: HSF-1 act, HSF1 inh)
Cc1cc(C)c(NC(=O)CSc2nnc(CN3CCOCC3)n2C)c(C)c1	none
O=C1NC2(C=Cc3c(ccc4ccccc34)O2)Oc2ccccc21 (stereo not given)	FXN GAA850 act 8.6
Cc1ccc(C(=O)N2CCOCC2)cc1[N+](=O)[O-]	none
COC(=O)C1C(=O)c2c([nH]c(C(=O)OC3CCCCC3)c2C)CC1C (stereo not given)	NR0B1 inh 5.3, HSF-1 act 68
CC(NC(=O)CN(c1ccc(Cl)cc1)S(C)(=O)=O)c1ccccc1 (stereo not given)	none
CC1CCc2nc(/C(C#N)=C/c3cccnc3)sc2C1 (stereo not given)	NR0B1 inh 6.4, HSF-1 act 126
CCC(=O)Nc1ccc(OCc2nc3ccccc3s2)cc1	AHR act 58
CC1CCc2sc(C(=O)N/N=C/c3ccc([N+](=O)[O-])cc3)cc2C1 (stereo not given)	AHR act 65
COc1ccccc1OCCNc1cc(N2CCCCC2)ccc1[N+](=O)[O-]	AHR act 69
COC(=O)c1cc2c(s1)-c1ccc(OC)cc1CC2	NR0B1 inh 7.7
COc1ccc(NC(=O)c2n[nH]c(=O)c3ccccc23)cc1S(=O)(=O)N1CCCCC1	none
O=[N+]([O-])c1cccc(-c2nc(-c3ccccc3)no2)c1	AHR act 58, HSF-1 act 56
CC(=O)Nc1nn(C)c2nc3cc(C)ccc3cc12	AHR act 71
O=C(CN1CCCCCC1)N/N=C/c1ccc(Cl)c(Cl)c1	none
Cc1cccc(/C=N/NC(=O)C[n+]2ccccc2)c1	none (no result: AHR act, HSF-1 act, HSF1 inh)
COc1cc(Nc2nnc(C)s2)c(Cl)cc1Cl	AHR act 71
O=C(CCl)Nc1ccccc1C(=O)c1ccccc1	HSF1 inh -95
CC(C)(C)Nc1ncnc2sc(-c3ccccc3)cc12	none
N#CC1(c2ccc(NC(=O)c3ccccc3)cc2)CCCC1	none
Cc1ccc(CC2SC(=Nc3ccccc3)N(c3ccccc3)C2=O)cc1 (stereo not given)	HSF-1 act 59
S=c1nc(-c2ccc(Cl)cc2)[nH][nH]1	none
COc1ccc(-n2c(SCC(=O)NCC3CCCO3)nc3c([nH]c4ccccc43)c2=O)cc1 (stereo not given)	none
Cc1oc2ccc(OS(C)(=O)=O)cc2c1C(=O)OC(C)C	none
CCOc1ccc(/C(O)=C2/C(=O)C(=O)N(CC3CCCO3)C2c2cccs2)cc1 (stereo not given)	none
CC(C#N)On1c(SC(C)C#N)nc2ccccc2c1=O (stereo not given)	none
COc1cc(Nc2cc(C)nc3ncnn23)cc(OC)c1OC	NR0B1 inh 5.5
CC(C)(C)c1ccc(Cn2nnc3c(=O)[nH]c(C4CCCN(C(=O)Cc5cccs5)C4)nc32)cc1 (stereo not given)	none
COC(=O)/C(=C\c1ccc2c(c1)c1ccccc1n2C)NC(=O)c1ccccc1	AHR act 76, HSF-1 act inconclusive
Cc1cc(F)ccc1NCc1cc2c(cc1[N+](=O)[O-])OCO2	HSF-1 act 53
O=C(CCNC(=O)c1ccccc1Cl)NCC(c1ccco1)N1CCCC1 (stereo not given)	none
COc1ccc(C(=O)ON=C2CCN(c3ccc([N+](=O)[O-])cc3)CC2)cc1	none
COc1ccccc1-c1cc(-c2cc(Cl)ccc2O)n[nH]1	none
Cn1c(CN2CCCCC2)nc2cc(NS(=O)(=O)c3ccc(Cl)cc3)ccc21	none
Nc1sc(-c2ccccc2)cc1-c1n[nH]c(=S)n1C1CCCCC1	HSF-1 act 84 (no result: NR0B1 inh)
CC(C)(C)c1ccc(NC(=S)NCc2cccs2)cc1	HSF-1 act 145
COc1c(Cl)cc(C(=O)NCc2ccco2)cc1Cl	none
Cc1cc(NC(=O)c2ccc(F)c(S(=O)(=O)N3CCCCC3)c2)no1	none (no result: AHR act)
Cc1ccc(C2C(C#N)=C(N)Oc3cc(N)ccc32)cc1 (stereo not given)	none
CCCS(=O)(=O)NC(=O)C1(C)CCN(C(=O)c2ccccc2OC)C1 (stereo not given)	none (no result: NR0B1 inh, AHR act, HSF-1 act, HSF1 inh)
Oc1ccc(C2=NN(c3ccccc3)C(c3ccc(F)cc3)C2)cc1 (stereo not given)	HSF1 inh -75
CNC(=O)NNC(=O)c1csc(Cc2c(Cl)sc3ccc(Cl)cc23)n1	AHR act 47
CCOC(=O)CN1CC23C=CC(O2)C(C(=O)Nc2ccc4c(c2)OCO4)C3C1=O (stereo not given)	AHR act 70
COc1ccc(NC(=S)N2CCCC2)c(OC)c1	NR0B1 inh 4.6
CC(C)[C@H](NC(N)=O)C(=O)NNC(=O)COc1cccc(C(F)(F)F)c1	NR0B1 inh 6.5, HSF-1 act 142
O=c1n(Cc2ccccc2Cl)nc2n1-c1ccccc1SC2	NR0B1 inh 4.9
COc1ccc(-c2cnc3c(-c4ccc(F)cc4)cnn3c2N)cc1	none
COc1ccc(C)cc1NC(=O)c1ccccc1N(C)S(=O)(=O)c1ccccc1	none
COc1ccc(C(=O)Nc2nc(-c3cccs3)cs2)cc1	none
O=C1NC(=O)C(=Cc2ccccc2)N1	none (no result: AHR act, HSF-1 act, HSF1 inh)
COc1cc(NC(=O)C2CCCN2S(=O)(=O)c2cccc3cccnc23)cc(OC)c1OC (stereo not given)	NR0B1 inh 4.6
O=C(/C=C/c1c(F)cccc1Cl)Nc1ncccn1	NR0B1 inh 4.6
CCc1cc(C(=O)c2ccc(OC)cc2)c(N)s1	HSF-1 act 59.0 (no result: NR0B1 inh)
Cc1nn(-c2ccccc2)c(/N=C/c2ccc(O)cc2)c1-c1ccccc1	HSF-1 act 55.6
